Source: PubChem BioAssay (EPA / NIEHS)
The source made the active and inactive calls. How the source made its calls: active means hit-call score of the fitted dose curve at least 0.9, where 1 is the maximum; inactive means score below 0.9.

Each compound was assayed on Interferon-gamma inducible Protein 10 (IP10), CXCL10 (gene 3627) (assay: BSK_KF3CT_IP10: BioMAP Diversity Plus: KF3CT Assay for Interferon-gamma inducible Protein 10 (IP10) Biomarker Activity (AID 2283068)). Settings: primary human keratinocytes with fibroblasts; actives raise or lower the signal.
Protocol: BSK_KF3CT is a cell-based, multiplexed-readout assay that uses keratinocytes and foreskin fibroblasts, a human skin primary cell co-culture, with measurements taken at 24 hours after chemical dosing in a 96-well plate.BSK_KF3CT_IP10 is an assay component measured in the BSK_KF3CT assay. It measures IP-10 antibody related to regulation of gene expression using ELISA technology.Data from the assay component BSK_KF3CT_IP10 was analyzed into 1 assay endpoint. This assay endpoint, BSK_KF3CT_IP10, was analyzed with bidirectional fitting relative to DMSO as the negative control and baseline of activity. Using a type of binding reporter, gain or loss-of-signal activity can be used to understand changes in the signaling as they relate to the gene CXCL10. Furthermore, this assay endpoint can be referred to as a primary readout, because this assay has produced multiple assay endpoints where this one serves a signaling function. To generalize the intended target to other relatable targets, this assay endpoint is annotated to the cytokine intended target family, where the subfamily is chemotactic factor.
The levels of cell surface (or secreted, indicated by the prefix "s") biomarker endpoints were measured by ELISA. Overt cytotoxicity to cells in confluent adherent cultures (all systems other than the BT system) was assessed by measuring total protein levels using sulforhodamine B (SRB) staining in parallel cultures at the time of biomarker measurements, indicated as SRB endpoints. For proliferation assays for adherent cell types, individual cell types are cultured at sub-confluence and relative cell numbers quantified by SRB staining at time points optimized for each system (48 h: 3C and CASM3C systems; 72 h: BT and HDF3CGF systems; 96 h: SAg system). SRB was performed by staining cells with 0.1% SRB after fixation with 10% TCA and reading wells at 560 nm.Viability and proliferation of PBMC (T cells) was quantified by Alamar Blue reduction for the SAg and BT systems. For PBMC viability (referred to as PBMC Cytotoxicity within the assay endpoint names), cells were plated (75,000/well in a 96-well plate) and then chemical samples added for 1 h before addition of activators, SEB and TSST-1 (20 ng/mL final concentration each). Cells were incubated for 90 h. Then, Alamar Blue (20 uL/well) (Invitrogen, Cat DAL1100) was added for 6 h, and the plates were read with a fluorescence microplate reader at 546/580 nm (excitation/emission). For PBMC proliferation, cells were plated and activated as above but incubated for only 16 h prior to addition of Alamar Blue. Plates were read after 6 h.

| Structure (SMILES) | outcome | AC50 |
| --- | --- | --- |
| CCOCCO | inactive | – |
| COc1ccc(/C=C/S(=O)(=O)NC(=O)c2ccc(C)cc2Cl)cc1 | – | 32.6 µM (active) |
| CCCCC(CC)COC(=O)c1ccc(C(=O)OCC(CC)CCCC)cc1 (stereo not given) | inactive | – |
| CC(C)=CCC/C(C)=C/CO | inactive | – |
| O=C(O)CC(O)C(=O)O (stereo not given) | inactive | – |
| CC(=O)OC[C@H]1O[C@@](COC(C)=O)(O[C@H]2O[C@H](COC(C)=O)[C@@H](OC(C)=O)[C@H](OC(C)=O)[C@H]2OC(C)=O)[C@@H](OC(C)=O)[C@@H]1OC(C)=O | inactive | – |
| O=C(OC[C@H]1O[C@@H](OC(=O)c2cc(O)c(O)c(OC(=O)c3cc(O)c(O)c(O)c3)c2)[C@H](OC(=O)c2cc(O)c(O)c(OC(=O)c3cc(O)c(O)c(O)c3)c2)[C@@H](OC(=O)c2cc(O)c(O)c(OC(=O)c3cc(O)c(O)c(O)c3)c2)[C@@H]1OC(=O)c1cc(O)c(O)c(OC(=O)c2cc(O)c(O)c(O)c2)c1)c1cc(O)c(O)c(OC(=O)c2cc(O)c(O)c(O)c2)c1 | – | 4.98 µM (active) |
| C1=CCCC=CCCC=CCC1 | inactive | – |
| NC(=O)NO | inactive | – |
| O=C(NS(=O)(=O)/C=C/c1ccccc1)c1ccc(F)cc1Cl | inactive | – |
| Oc1ccc2c(c1)-c1ccccc1C2 | inactive | – |
| O=C1CCC(N2C(=O)c3ccccc3C2=O)C(=O)N1 (stereo not given) | inactive | – |
| CC[C@H](C)C(=O)O[C@H]1C[C@@H](C)C=C2C=C[C@H](C)[C@H](CC[C@@H]3C[C@@H](O)CC(=O)O3)[C@H]21 | – | 34.6 µM (active) |
| C=CCCCCCCCCC(=O)O | inactive | – |
| CCCCCCCCO | inactive | – |
| CCCC(=O)OCC | inactive | – |
| CCCN(C1CCN(C(=O)C2CCNCC2)CC1)[C@@H]1CCc2ccc(OC)cc2C1 | inactive | – |
| On1ccccc1=S | – | 10.3 µM (active) |
| CC(=O)OCCC(C)C | inactive | – |
| CNCc1ccc(NC(=O)c2c[nH]c3c2C(=O)CCC3)cc1 | inactive | – |

| Structure (SMILES) | outcome | AC50 |
| --- | --- | --- |
| O=C(O)c1cccc(Oc2ccccc2)c1 | inactive | – |
| CCOC(=O)CC(CC(=O)OCC)(OC(C)=O)C(=O)OCC | inactive | – |
| Cn1c(=O)c2c(ncn2C)n(C)c1=O | inactive | – |
| O=c1n(CC2CO2)c(=O)n(CC2CO2)c(=O)n1CC1CO1 (stereo not given) | inactive | – |
| CCN(C(=O)c1cc(C)cc(OC[C@H](C)Nc2ccncc2)c1)C(C)C | inactive | – |
| Nc1ccc(Nc2ccccc2)cc1 | inactive | – |
| CCC(C)(C)C(=O)O[C@H]1C[C@@H](C)C=C2C=C[C@H](C)[C@H](CC[C@@H]3C[C@@H](O)CC(=O)O3)[C@H]21 | – | 34.3 µM (active) |
| CC[C@H]1CC[C@H](NCc2cc3c(cc2OC)[C@H]2C[C@H]2C(=O)N3C)[C@H](c2ccccc2)N1 | inactive | – |
| Clc1nc(Cl)c(Cl)c(Cl)c1Cl | inactive | – |
| Cc1c(-c2cccnc2)c2ccccc2n1CCCCC(=O)O | inactive | – |
| CC(C)=CCCC(C)=CC=O | inactive | – |
| CC1(C)C(=O)N(Br)C(=O)N1Br | inactive | – |
| CC(C)c1cccc(C(C)C)c1N1C(=O)c2ccc(O)cc2C1=O | – | 26 µM (active) |
| CC(C)CCO | inactive | – |
| O=C(O)CCN(C1(C(=O)NO)CCCC1)S(=O)(=O)c1ccc(Oc2ccc(F)cc2)cc1 | inactive | – |
| Cc1ccc(O)cc1 | inactive | – |
| Cc1[nH]cnc1C[C@H]1CCc2c(C)c3ccccc3n2C1=O | inactive | – |
| CCOCCOCCOCCO | inactive | – |
| CC(=O)c1ccc2c(c1)[C@H](NC(=O)c1ccc(F)cc1)[C@@H](O)C(C)(C)O2 | inactive | – |
| CCn1nc(Cc2ccccc2)cc1C1CCN(C[C@H]2C[C@H](N(C)[C@@H](C(=O)O)C(C)C)C[C@@H]2c2cccc(F)c2)CC1 | inactive | – |
